Laboratory results taken from ChEMBL document CHEMBL3988442, “University of Dundee, Small-Polar-MMV Screening Library” (2021).
About 1,000 (1.4%) of roughly 69,000 compounds showed an effect of 50% or more. This is one part of a sample in which strong results are shown more often than they occur.

Tested on: Leishmania donovani
Experiment: Leishmania intramacrophage assay
Assay type: functional, organism-based
Set-up: scale not given: in the data most compounds retested in dose-response had high values

## CC(C)c1ccc(OCn2ccc(C(=O)N3CCCC3)n2)cc1
30 µM, 30.03 µM
  Percent Effect: 59.3%

## O=C(c1ccn(COc2ccc(F)cc2)n1)N1CCCC1
30.3 µM, […]
  Percent Effect: 0.02157%

## Cc1nsc(C(=O)NCCc2ccc(Cl)cc2)n1
30.3 µM, […]
  Percent Effect: 25.28%

## Cc1ccnc(NCCCN2CCc3ccccc32)n1
30.3 µM, […]
  Percent Effect: 20.07%

## CN(C)c1nc(NCCCN2CCc3ccccc32)ncc1F
30.3 µM, […]
  Percent Effect: 50.82%

## Cc1cnc(NCCCN2CCc3ccccc32)nc1
30.3 µM, […]
  Percent Effect: 21.16%

## CNC(=O)c1cccc(NC(=O)CN2CCN(S(C)(=O)=O)CC2)c1
30 µM, 30.03 µM
  Percent Effect: 9.767%

## Cc1ccc(OCC(=O)N(C)Cc2cccc(F)c2)cn1
30.3 µM, […]
  Percent Effect: 34.51%

## O=C(CCN1CCCCO1)NC1CCCN(CC2CCCCC2)C1 (stereo not drawn)
30.3 µM, […]
  Percent Effect: -1.788%

## O=C(CCN1CCOCC1)NC1CCCN(CC2CCCCC2)C1 (stereo not drawn)
30.3 µM, […]
  Percent Effect: 10.41%

## O=C(NC1CCN(CC2CCCC2)C1)N1CCC(OCC2CC2)CC1 (stereo not drawn)
30.3 µM, […]
  Percent Effect: 32.77%

## O=C(NC1CCN(CC2CC2)C1)N1CCC(OC2CCCCC2)CC1 (stereo not drawn)
30.3 µM, […]
  Percent Effect: 53.02%

## NC(=O)C1CCN(C(=O)NC2CCN(CC3CCCC3)C2)CC1 (stereo not drawn)
30.3 µM, […]
  Percent Effect: 54.02%

## CSC(C)(C)CNC(=O)NC1CCN(CC2CC2)C1 (stereo not drawn)
30.3 µM, […]
  Percent Effect: 2.957%

## COc1ncccc1C(=O)N1CCCC1c1c(C)n[nH]c1C (stereo not drawn)
30.3 µM, […]
  Percent Effect: 18%

## Cc1noc(C2CCCN(C(=O)CCCNc3ncccn3)C2)n1 (stereo not drawn)
30 µM
  Percent Effect: -32%

## CN(CC(=O)N1CCN(c2ncccn2)CC1)c1ccc(Cl)cn1
30 µM, 30.03 µM
  Percent Effect: 26.44%

## O=C(O)c1ccc(CC2CCN(Cc3ccc(-c4cc[nH]n4)o3)C2)cc1 (stereo not drawn)
30.3 µM, […]
  Percent Effect: -33.6%

## O=C(O)c1ccc(C2CCCN(Cc3ccc(-c4cc[nH]n4)o3)C2)cc1 (stereo not drawn)
30.3 µM, […]
  Percent Effect: 54.21%

## O=C(O)c1ccccc1C1CCN(Cc2ccc(-c3cc[nH]n3)o2)C1 (stereo not drawn)
30.3 µM, […]
  Percent Effect: 8.649%

## CNC(=O)CNC(=O)Nc1ccc(Br)c(F)c1
30.3 µM, […]
  Percent Effect: -0.911%

## COc1ccc2ccccc2c1CNCC1CCS(=O)(=O)C1.Cl (stereo not drawn)
30.3 µM, […]
  Percent Effect: -2.378%

## CCOc1ccc2ccccc2c1CNCC1CCS(=O)(=O)C1.Cl (stereo not drawn)
30.3 µM, […]
  Percent Effect: -4.478%

## CCOc1ccc2ccccc2c1CNCC1CCNCC1.Cl.Cl
30.3 µM, […]
  Percent Effect: 87.01%

## CN(C)C(=O)COC1COC2(CCN(S(C)(=O)=O)CC2)C1 (stereo not drawn)
30 µM, 30.03 µM
  Percent Effect: 8.131%

## COc1ccc(-c2noc([C@@H](C)NS(=O)(=O)CC(C)C)c2C(=O)O)cc1
30.3 µM, […]
  Percent Effect: 14.82%

## OCc1ccncc1NCc1cnc(-c2ccccn2)s1
30.3 µM, […]
  Percent Effect: 26.01%

## Cc1nn(CC(=O)NCCc2ccncc2)c(=O)n1Cc1ccccc1
30.3 µM, […]
  Percent Effect: 4.169%

## C=C(C)COc1cccc(CNCCc2nc(N)cc(O)n2)c1
30.3 µM, […]
  Percent Effect: 10.98%

## CCOCc1ccc(NC(=O)N2CCOC3(CCC3)C2)cc1
30.3 µM, […]
  Percent Effect: -4.354%

## CC1(C)CN(CC(=O)NCc2ccccc2F)C[C@]1(C)O
30.3 µM, […]
  Percent Effect: 15.59%

## Cc1ccc(C(=O)O)cc1CNC(=O)CN1CC[C@](C)(O)C(C)(C)C1
30.3 µM, […]
  Percent Effect: 62.04%

## Cc1ccc(C(=O)O)cc1CNC(=O)CN1CC(C)(C)[C@@](C)(O)C1
30.3 µM, […]
  Percent Effect: 14.97%
